Measurements: article PMC12820563, “FoxP3 forms a head-to-head dimer in vivo and stabilizes its multimerization on adjacent microsatellites”
Over roughly 16,000 sequences, “rpm ratio (pull-down/input)” has its median near 0.5; the highest 2% begin near 5.5. Only a selection was taken, and the highest values are over-represented in it overall.

These sequences were tested against T1, MBP-FoxP3dN (Mus musculus, UniProt Q99JB6 188-423) (assay: PD-seq (MBP pull-down with sequencing); 20 mM Tris-HCl pH 7.5, 100 mM NaCl, 1.5 mM MgCl2, 0.4 uM protein, 0.1 uM dsDNA library, 30 min, room temperature, amylose pull-down; high values mean tight binding). Settings: protein: recombinant; tags: His6-MBP; chain copies: 2; dsDNA, one strand shown.
T1 sequence: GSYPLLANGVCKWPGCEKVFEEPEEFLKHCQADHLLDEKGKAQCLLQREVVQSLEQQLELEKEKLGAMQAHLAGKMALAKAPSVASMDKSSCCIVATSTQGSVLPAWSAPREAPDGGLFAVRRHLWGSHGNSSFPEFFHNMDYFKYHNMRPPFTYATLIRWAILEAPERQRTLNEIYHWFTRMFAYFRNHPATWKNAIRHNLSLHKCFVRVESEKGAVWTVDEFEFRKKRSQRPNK
Method in brief: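 The N-terminus-lacking fragment of mouse FoxP3 or FoxP1 carried a His6-MBP tag and was expressed in E. coli. At 0.4 µM it was incubated with 0.1 µM Klenow-filled degenerate double-stranded DNA library for 30 min at room temperature in Tris pH 7.5 buffer with NaCl and MgCl2, and complexes were caught on amylose resin, washed three times, released with proteinase K, PCR-barcoded and Illumina-sequenced. Binding is reads-per-million enrichment of pull-down over input with replicates pooled.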
For “GATGATTGTTCTCCCAGCTGATGAATTAGTGCATTCGAGTAAACAAATTTTCCTAATCTTTCTGTTCAAGCGCCATCTAC”, the binding signal was 7.28 RPM ratio (pull-down/input). “GATGATTGTTCTCCCAGCTGATGAATTCTTTTTTTCGAGTAAACAAATTTTCCTAATCTTTCTGTTCAAGCGCCATCTAC” was tested, and the binding signal was 0.311 RPM ratio (pull-down/input). In the case of “GATGATTGTTCTCCCAGCTGATGAATTGGAAGCATCGAGTAAACAAATTTTCCTAATCTTTCTGTTCAAGCGCCATCTAC”, the binding signal is reported as 0.654 RPM ratio (pull-down/input). For “GATGATTGTTCTCCCAGCTGATGAATTGGTGTGGTCGAGTAAACAAATTTTCCTAATCTTTCTGTTCAAGCGCCATCTAC”, the binding signal was 1.32 RPM ratio (pull-down/input). For “GATGATTGTTCTCCCAGCTGATGAATTTTCGCACTCGAGTAAACAAATTTTCCTAATCTTTCTGTTCAAGCGCCATCTAC”, the binding signal was 0.504 RPM ratio (pull-down/input). In the case of “GATGATTGTTCTCCCAGCTGATGAATTCTGTTGTTCGAGTAAACAAATTTTCCTAATCTTTCTGTTCAAGCGCCATCTAC”, the binding signal is reported as 7.51 RPM ratio (pull-down/input). With “GATGATTGTTCTCCCAGCTGATGAATTCTGGAATTCGAGTAAACAAATTTTCCTAATCTTTCTGTTCAAGCGCCATCTAC” the binding signal was 0.579 RPM ratio (pull-down/input). For “GATGATTGTTCTCCCAGCTGATGAATTTGGTGTCTCGAGTAAACAAATTTTCCTAATCTTTCTGTTCAAGCGCCATCTAC”, the binding signal was 3.42 RPM ratio (pull-down/input). For “GATGATTGTTCTCCCAGCTGATGAATTGAAGCATTCGAGTAAACAAATTTTCCTAATCTTTCTGTTCAAGCGCCATCTAC”, the binding signal was 4.38 RPM ratio (pull-down/input). “GATGATTGTTCTCCCAGCTGATGAATTCAACTGATCGAGTAAACAAATTTTCCTAATCTTTCTGTTCAAGCGCCATCTAC” was tested, and the binding signal was 0.332 RPM ratio (pull-down/input). “GATGATTGTTCTCCCAGCTGATGAATTTTTGTTTTCGAGTAAACAAATTTTCCTAATCTTTCTGTTCAAGCGCCATCTAC” was tested, and the binding signal was 2.51 RPM ratio (pull-down/input). With “GATGATTGTTCTCCCAGCTGATGAATTTGGCGGCTCGAGTAAACAAATTTTCCTAATCTTTCTGTTCAAGCGCCATCTAC” the binding signal was 0.668 RPM ratio (pull-down/input). “GATGATTGTTCTCCCAGCTGATGAATTTCCGCATTCGAGTAAACAAATTTTCCTAATCTTTCTGTTCAAGCGCCATCTAC” was tested, and the binding signal was 6.24 RPM ratio (pull-down/input). In the case of “GATGATTGTTCTCCCAGCTGATGAATTCCGATCATCGAGTAAACAAATTTTCCTAATCTTTCTGTTCAAGCGCCATCTAC”, the binding signal is reported as 0.404 RPM ratio (pull-down/input). For “GATGATTGTTCTCCCAGCTGATGAATTATATGCCTCGAGTAAACAAATTTTCCTAATCTTTCTGTTCAAGCGCCATCTAC”, the binding signal was 0.913 RPM ratio (pull-down/input). With “GATGATTGTTCTCCCAGCTGATGAATTGACAATGTCGAGTAAACAAATTTTCCTAATCTTTCTGTTCAAGCGCCATCTAC” the binding signal was 0.506 RPM ratio (pull-down/input). “GATGATTGTTCTCCCAGCTGATGAATTTGTATCCTCGAGTAAACAAATTTTCCTAATCTTTCTGTTCAAGCGCCATCTAC” was tested, and the binding signal was 5.4 RPM ratio (pull-down/input). In the case of “GATGATTGTTCTCCCAGCTGATGAATTTGTTTACTCGAGTAAACAAATTTTCCTAATCTTTCTGTTCAAGCGCCATCTAC”, the binding signal is reported as 6.49 RPM ratio (pull-down/input). For “GATGATTGTTCTCCCAGCTGATGAATTATCCTGCTCGAGTAAACAAATTTTCCTAATCTTTCTGTTCAAGCGCCATCTAC”, the binding signal was 0.234 RPM ratio (pull-down/input).
